± gives the standard deviation.
Test system: MILI (PIWIL2) piRISC loaded with piRNA #1 (26 nt)
Assay: pre-steady-state target cleavage rate (min^-1); guide: piRNA #1 5'p-UGAGGUAGUAGGUUGUAUAGUAUCCA; MIWI and MILI are mouse PIWI proteins and EfPiwi is from a freshwater sponge; tags in brackets are library labels; higher = faster piRNA-guided slicing of the target
Conditions: auxiliary factor: 500 nM mouse GTSF1
Method in brief: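 Cleave-'n-Seq: a transcribed, DNA-blocked target RNA library (0.1 nM) was mixed with 1 nM active affinity-purified piRISC carrying one synthetic guide, with or without 500 nM GTSF1 partner protein, in HEPES–potassium acetate buffer at 33 °C for 0–8 or 0–960 min. Uncleaved targets were sequenced and normalised to depth and to weakly complementary targets. Three trials were pooled, and k3 was capped at 0.0001 min^-1. The pre-steady-state cleavage rate came from a burst-and-steady-state fit.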

Sequence | pre-steady-state target cleavage rate
GGAGUGGAUACUAUACAACCUACUCCCUCA | 0.0191 ± 0.0045
GGAGAGCAUACUAUACAUCCUACUACCUCA | 0.335 ± 0.02
GGAGACCUUACUAUCCAACCUACUACCUCA | 0.17 ± 0.018
GGAGAGCAUACUAUACAACCUACUUCCUCA | 0.0809 ± 0.025
GGAGACGAUACUAUACAACCUUCAACCUCA | 0.00736 ± 0.0019
GGAGACGAUACAAUACAACCUACUACGUCA | 0.102 ± 0.015
GGAGACCAACUAUACAACCUACUACCUCA | 0.224 ± 0.021
GGAGACCAUACUAUACAUCCAACUACCUCA | 0.00924 ± 0.0032
GGAGACCUAACUAUACAACCUACUACCCCA | 0.195 ± 0.058
GGAGAGGAUACUAUACAACCUACUACCUGCA | 0.137 ± 0.012
GGAGACCUUACUAUACAACCUACAACCUCA | 0.126 ± 0.016
GGAGACGAUACUAUACAACCUACUAGCCUCA | 0.159 ± 0.021
GGAGAGGAUACUAUACUUCCUACUACCUCA | 0.19 ± 0.015
GGAGACGAUACUUACAACCUACUACCUCA | 0.114 ± 0.01
GGAGACGUUACUAUACAAGCUACUACCUCA | 0.216 ± 0.017
GGAGAGGAUACGAUACAACCUACUACCUCA | 0.166 ± 0.011
GGAGACCUAACUAUACAACCUACAACCUGA | 0.00865 ± 0.0074
GGAGAGCAUACUUUACAACCUACUACCUCA | 0.138 ± 0.01
GGAGAGGAUACUAUACAACCUAACUACCUCA | 0.0231 ± 0.0035
GGAGUGGAUACUAUACAACCUACUACGUGA | 0.0157 ± 0.0044

Sequence | pre-steady-state target cleavage rate
GGAGUGGAUACUAUACAACCUACUAUCUCA | 0.137 ± 0.011
GGAGACCAUACAAUACAUCCUACUACCUCA | 0.209 ± 0.025
GGAGAGCAUACUAUACAACCAACUACCUCA | 0.00634 ± 0.0024
GGAGACGUACUAUACAACCUACUACCUCA | 0.154 ± 0.015
GGAGACCAUACUAUACAACCUACUACCGCA | 0.203 ± 0.025
GGAGACGAUAAUAUACAACCUACUACCUCA | 0.172 ± 0.011
GGAGACCAUACUAUACAACCUACUAGGAGA [g6:g23:cont:t1A] | 0.00402 ± 0.0038
GGAGACCAUACUAUACAACCUACAACCUGA | 0.0179 ± 0.0095
GGAGACCUAUGUAUACAACCUACUACCUCG [g2:g19:cont:t1G] | 0.0649 ± 0.0098
GGAGACCUAUGUAUACAACCUACUACCUCU [g2:g19:cont:t1U] | 0.0508 ± 0.0069
GGAGUGGAUACUAUACAACCUACUACCUCG [g2:g26:cont:t1G] | 0.164 ± 0.011
GGAGACCAAACUAUACAACCUAGUACCUCA | 0.0169 ± 0.0096
GGAGUGGAUACUAUACAACUUACUACCUCA | 0.0246 ± 0.0024
GGAGUGGAUACUAUACAACCCACUACCUCA | 0.0174 ± 0.0024
GGAGACGAUUCUAUACAACCAACUACCUCA | 0.00752 ± 0.0023
GGAGACCAUUCUAUACAACGUACUACCUCA | 0.0141 ± 0.0029
GGAGAGGAUACUAAACAACCUACUAGCUCA | 0.0547 ± 0.012
GGAGACCUUACUAUACAUCCUACUACCACA | 0.246 ± 0.02
GGAGACCUAUCAUAUACAACCUACUACCUCA | 0.0423 ± 0.0085
GGAGACGAUACUAUGACAACCUACUACCUCA | 0.186 ± 0.017

Source: the supplement of paper PMC10338343
